Laboratory results taken from PubChem BioAssay (NCI).
Compounds without any hit were thinned out: in the full panel of roughly 83,000, 20% have a hit.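 48-hour exposure, single concentration, 96-well plates; percent growth endpoint where 0 means no net growth. Active: below 10.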 Activity calls are given as the source filed them.

How the values were obtained:
Assay in all cases: NCI-60 one-dose screen, 48 h (100 = growth as untreated, 0 = no growth, -100 = all killed)
Conditions in all cases: 10 µM unless noted
[1] = tested on: NCI-H23 lung
[2] = tested on: NCI-H226 lung
[3] = tested on: NCI-H322M lung
[4] = tested on: HOP-62 NSCLC
[5] = tested on: HOP-92 NSCLC
[6] = tested on: NCI-H522 lung
[7] = tested on: A549/ATCC NSCLC
[8] = tested on: 786-0 renal
[9] = tested on: COLO 205 colon
[10] = tested on: DU-145 prostate
[11] = tested on: K-562 leukemia
[12] = tested on: MALME-3M melanoma
[13] = tested on: MDA-MB-231 breast
[14] = tested on: RXF 393 renal
[15] = tested on: SF-268 CNS
[16] = tested on: SF-295 CNS
[17] = tested on: SF-539 CNS
[18] = tested on: UACC-257 melanoma
[19] = tested on: M14 melanoma
[20] = tested on: NCI-H460 lung

Measured: growth

COCCn1cc(-c2nc(-c3c[nH]c4ncccc34)cs2)c2ccccc21
active: [5] 2.56%
inactive: [1] 40.7% | [2] 48.2% | [3] 43.4% | [4] 47.2% | [6] 46.7% | [7] 52.2% | [8] 77.9% | [9] 24.8% | [10] 85.5% | [11] 28.5% | [12] 97.8% | [13] 22.5% | [14] 51.6% | [15] 63.9% | [16] 68.8% | [17] 68.4% | [18] 87.3% | [19] 68.6%

COc1ccc(/C=C(/C(=O)N2CCNCC2)c2cc(OC)c(OC)c(OC)c2)cc1O
inactive: [1] 49.9% | [2] 88.7% | [3] 50% | [20] 37.6% | [5] 48.7% | [7] 41.6% | [8] 95.5% | [9] 25.9% | [10] 27% | [11] 22% | [12] 46.6% | [13] 58.2% | [15] 49.5% | [16] 66.3% | [18] 27% | [19] 38%
active: [6] 0.313% | [14] 7.47% | [17] 6.82%

CCN1C2CCC1/C(=C\c1ccccc1)C(=O)/C2=C/c1ccccc1
inactive: [1] 32.5% | [2] 59.9% | [3] 51.6% | [4] 59.8% | [5] 58.5% | [6] 41.3% | [7] 72.9% | [8] 57.2% | [9] 43.5% | [11] 32.1% | [12] 63.7% | [13] 79.2% | [14] 48.9% | [15] 42.8% | [16] 48.4% | [17] 45.4% | [18] 52.2% | [19] 48.2%
active: [10] 1.64%

Cc1ccc(S(=O)(=O)c2nc(-c3ccccc3)oc2SCC(N)=O)cc1
inactive: [1] 96.8% | [2] 98.1% | [3] 104% | [20] 104% | [5] 83.2% | [6] 76.3% | [7] 96.7% | [8] 95% | [9] 111% | [10] 101% | [11] 88.2% | [12] 98.9% | [13] 104% | [14] 99% | [15] 90% | [16] 98.9% | [17] 97.2% | [18] 113% | [19] 97.1%

COc1cc2c3c(c4c5ccccc5[nH]c4c2c(OC)c1OC)C(=O)N(CCN1CCCCC1)C3=O
active: [7] -63.3% | [8] -85.9% | [10] -91.2% | [11] 3.53% | [14] -9.89%
inactive: [1] 17.5% | [2] 28.2% | [3] 32% | [5] 48.7% | [6] 36.3% | [9] 28.3% | [12] 32% | [13] 38.1% | [15] 22.7% | [16] 32.9% | [17] 41.4% | [18] 42.2% | [19] 12.3%

COc1ccc(-c2cc(-c3cc(OC)ccc3OC)nc(SCC(C)=O)c2C#N)cc1
inactive: [1] 76.1% | [2] 83.4% | [3] 97.6% | [20] 78.8% | [5] 38.2% | [6] 54.9% | [7] 49.4% | [8] 75% | [9] 78.2% | [10] 73.7% | [11] 72.2% | [12] 92% | [13] 50.9% | [15] 65.8% | [16] 58.5% | [17] 64.9% | [18] 93.5% | [19] 69.8%
active: [14] -0.171%

C=C(C)[C@@H]1CC[C@]2(C(=O)N3CCNCC3)CC[C@]3(C)[C@H](CC[C@@H]4[C@@](C)(CCC(=O)N5CCNCC5)[C@H](C(=C)C)CC[C@]43C)[C@@H]12
active: [20] 8.8% | [11] 3.02%
inactive: [1] 93.2% | [2] 92.7% | [3] 102% | [5] 95.5% | [6] 71.4% | [7] 75.2% | [8] 80.2% | [9] 77.9% | [10] 79.1% | [12] 98.9% | [13] 71.2% | [14] 82.2% | [15] 98.4% | [16] 101% | [17] 79.4% | [18] 95.5% | [19] 85.8%

COc1ccc2c(c1)oc1c(C)c3c(c(C)c12)C(=O)N(CCOS(C)(=O)=O)C3=O
inactive: [1] 94.2% | [2] 106% | [3] 96.7% | [20] 94% | [5] 113% | [7] 109% | [8] 95.2% | [9] 107% | [10] 106% | [11] 96% | [12] 90.1% | [13] 90.7% | [14] 116% | [15] 92.3% | [16] 103% | [17] 92.2% | [18] 125% | [19] 103%
